Data published in PubChem BioAssay (Tox21).
Where “and” joins values, the source holds several entries; their conditions need not be identical. Equal entries are not always repeated. Results filed as inconclusive are left out. Where a call stands in place of a potency, no number is given. More than one record can exist for a structure, and the calls need not agree. Calls of active or inactive are those of the source. Unless noted, calls follow the shape of the dose curve; as a rule, active = well fitted curve in the direction sought with a large enough effect in the repeat runs; inconclusive = weak or mixed curves; inactive = no such curve, though single readings can be large; an effect the other way counts as inactive or inconclusive.

Key:
[1] = qHTS assay to test for compound auto fluorescence at 535 nm (green) in HEK293 cells (AID 720680)
[2] = qHTS assay to test for compound auto fluorescence at 460 nm (blue) in HEK293 cell free culture (AID 720681)
Outline: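 Blue fluorescence (Ex 405/Em 460 nm, triamterene-equivalent) was read immediately after pin transfer of compound or DMSO into medium (DMEM, 10% FBS) without cells.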

[3] = qHTS assay to test for compound auto fluorescence at 535 nm (green) in HEK293 cell free culture (AID 720682)
Outline: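 Measurement is a direct plate read of green fluorescence (485 nm in, 535 nm out) after compound addition to serum-supplemented DMEM lacking cells, with fluorescein used to express intensities.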

[4] = qHTS assay to test for compound auto fluorescence at 590 nm (red) in HEK293 cell free culture (AID 720683)
Outline: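 Red-channel autofluorescence of compounds in culture medium (DMEM, 10% FBS), no cells, measured at 540/590 nm. Rose Bengal sodium is the reference fluorophore for equivalence.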

[5] = qHTS assay to test for compound auto fluorescence at 590 nm (red) in HepG2 cell free culture (AID 720684)
Outline: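 Plate contents were MEM with 10% FBS plus test compound or DMSO, no cells. Fluorescence was recorded with 540 nm excitation and 590 nm emission.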

[6] = qHTS assay to test for compound auto fluorescence at 460 nm (blue) in HepG2 cell free culture (AID 720685)
Outline: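 Compound (23 nL) or DMSO pinned into cell-free MEM with 10% FBS; blue fluorescence read at 405/460 nm excitation/emission, expressed as auto-fluorescence equivalency to triamterene.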

[7] = qHTS assay to test for compound auto fluorescence at 535 nm (green) in HepG2 cell free culture (AID 720686)
[8] = qHTS assay to test for compound auto fluorescence at 460 nm (blue) in HepG2 cells (AID 720687)
Outline: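 Blue-channel autofluorescence (Ex/Em 405/460 nm, triamterene-equivalent) was measured after 1 hr compound exposure at 37 C, 5% CO2. Cells were HepG2, plated overnight at 37 C in MEM plus 10% FBS.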

[9] = target: Glucocorticoid receptor (Homo sapiens) (UniProt P04150); test: qHTS assay to identify small molecule agonists of the glucocorticoid receptor (GR) signaling pathway (AID 720691; active = well fitted activation curve with a large enough effect in the signal ratio in the repeat runs, not every such curve was filed as active; the % refers to the signal ratio)
Outline: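 GR-bla HeLa cells (beta-lactamase reporter under glucocorticoid response element) were plated 4 h at 37 C/5% CO2, given compounds in DMSO, and incubated 18 h at 37 C. LiveBLAzer B/G FRET substrate was added for 2 h at room temperature, then fluorescence intensity read.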

[10] = target: Glucocorticoid receptor (Homo sapiens) (UniProt P04150); test: qHTS assay to identify small molecule antagonists of the glucocorticoid receptor (GR) signaling pathway (AID 720692; active = well fitted inhibition curve with a large enough effect in the signal ratio in the repeat runs, not every such curve was filed as active; the % refers to the signal ratio)
Outline: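 GR-bla HeLa cells (beta-lactamase reporter under glucocorticoid response element) were pre-plated 4 h at 37 C, treated with compounds plus 5 nM dexamethasone (final) for 18 h, then read by LiveBLAzer B/G FRET fluorescence after 2 h.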

[11] = qHTS assay to identify small molecule antagonists of the glucocorticoid receptor (GR) signaling pathway - cell viability counter screen (AID 720693); also: nearly all actives have a fitted effect of over 55% in size
[12] = qHTS assay for identifying genotoxic compounds that show differential cytotoxicity against isogenic chicken DT40 cell lines with known DNA damage response pathways - wild type cell line (AID 743012); also: nearly all actives have a fitted effect of over 60% in size; also: potency is read from the fitted curve at half-maximal effect
Outline: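 Parental DNA repair-proficient DT40 cells, 300 per well, were pre-incubated ~0.5 h at 37 C/5% CO2, pin-dosed with compounds in DMSO, then incubated 40 h. Viability was read as CellTiter-Glo luminescence after 30 min at room temperature.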

[13] = qHTS assay for identifying genotoxic compounds that show differential cytotoxicity against isogenic chicken DT40 cell lines with known DNA damage response pathways - Rev3 mutant cell line (AID 743014); also: nearly all actives have a fitted effect of over 55% in size; also: potency is read from the fitted curve at half-maximal effect
[14] = qHTS assay for identifying genotoxic compounds that show differential cytotoxicity against isogenic chicken DT40 cell lines with known DNA damage response pathways - Rad54/Ku70 mutant cell line (AID 743015); also: nearly all actives have a fitted effect of over 60% in size; also: potency is read from the fitted curve at half-maximal effect
[15] = qHTS assay to identify small molecule antagonists of the androgen receptor (AR) signaling pathway - cell viability counter screen (AID 743033; also: nearly all actives have a fitted effect of over 45% in size)
[16] = qHTS assay to identify small molecule antagonists of the androgen receptor (AR) signaling pathway using the MDA cell line - cell viability counter screen (AID 743041; also: nearly all actives have a fitted effect of over 45% in size)
Outline: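 R1881-driven MDA-kb2 AR-luc cells, 3,000/well, were dosed with library compounds for 16 h; cell health came from CellTiter-Fluor fluorescence in the reporter wells.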

[17] = qHTS assay to identify small molecule antagonists of the thyroid receptor (TR) signaling pathway - cell viability counter screen (AID 743064); also: nearly all actives have a fitted effect of over 50% in size
Outline: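 Compounds were tested on GH3.TRE-Luc cells in the presence of T3 at 1 nM final. Following 23.5 h at 37 °C, cell viability was quantified by CellTiter-Fluor.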

[18] = qHTS assay to identify small molecule antagonists of the thyroid receptor (TR) signaling pathway (AID 743065); also: series mostly up to about 70 µM; nearly all actives have a fitted effect of over 55% in size
Outline: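 Antagonism measured as loss of luciferase signal in GH3 cells stably carrying a TRE-luciferase reporter, co-treated with compound and T3 (1 nM final) for 23.5 h at 37 C. Viability was read in the same well by CellTiter-Fluor.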

[19] = target: Androgen receptor (Homo sapiens) (UniProt P10275); test: qHTS assay to identify small molecule antagonists of the androgen receptor (AR) signaling pathway (AID 743035; active = well fitted inhibition curve with a large enough effect in the signal ratio in the repeat runs, not every such curve was filed as active; the % refers to the signal ratio)
Outline: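 HEK293 cells stably carrying a UAS-driven beta-lactamase reporter (AR-UAS-bla GripTite) were plated for 4 h at 37C, then given compound and the agonist R1881 and incubated 16 h. Reporter activity was read by LiveBLAzer B/G FRET fluorescence after 2 h at room temperature.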

[20] = target: Androgen receptor (Homo sapiens) (UniProt P10275); test: qHTS assay to identify small molecule antagonists of the androgen receptor (AR) signaling pathway using the MDA cell line (AID 743042; also: nearly all actives have a fitted effect of over 55% in size)
Outline: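 Antagonist mode: compounds plus R1881 agonist added to MDA-kb2 AR-luc cells, incubated 16 h at 37C. Luciferase reporter luminescence quantified, with multiplexed CellTiter-Fluor readout for cell viability.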

Glucocorticoid receptor (Homo sapiens), sequence (P04150 whole entry, looked up): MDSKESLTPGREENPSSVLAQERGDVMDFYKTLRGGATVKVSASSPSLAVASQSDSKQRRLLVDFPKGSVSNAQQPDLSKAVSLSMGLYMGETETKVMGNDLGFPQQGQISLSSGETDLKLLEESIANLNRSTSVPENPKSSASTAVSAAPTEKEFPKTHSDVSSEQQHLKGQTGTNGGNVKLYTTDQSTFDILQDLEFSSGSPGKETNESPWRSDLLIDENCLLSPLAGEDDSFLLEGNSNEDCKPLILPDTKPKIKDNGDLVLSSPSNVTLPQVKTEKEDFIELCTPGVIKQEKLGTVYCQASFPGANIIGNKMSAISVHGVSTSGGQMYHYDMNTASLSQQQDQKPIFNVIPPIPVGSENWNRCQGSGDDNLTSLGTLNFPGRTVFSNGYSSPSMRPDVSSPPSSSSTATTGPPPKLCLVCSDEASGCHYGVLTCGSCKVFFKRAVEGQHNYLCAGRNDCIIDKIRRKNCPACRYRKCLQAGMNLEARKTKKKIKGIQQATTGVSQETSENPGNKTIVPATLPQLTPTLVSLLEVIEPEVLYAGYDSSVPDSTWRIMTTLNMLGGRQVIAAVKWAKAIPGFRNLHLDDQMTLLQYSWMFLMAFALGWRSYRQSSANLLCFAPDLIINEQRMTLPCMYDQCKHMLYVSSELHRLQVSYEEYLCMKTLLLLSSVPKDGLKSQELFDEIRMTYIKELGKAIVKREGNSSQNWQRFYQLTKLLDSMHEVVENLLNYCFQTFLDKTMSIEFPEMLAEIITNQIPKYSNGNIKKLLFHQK
Androgen receptor (Homo sapiens), sequence (P10275 whole entry, looked up): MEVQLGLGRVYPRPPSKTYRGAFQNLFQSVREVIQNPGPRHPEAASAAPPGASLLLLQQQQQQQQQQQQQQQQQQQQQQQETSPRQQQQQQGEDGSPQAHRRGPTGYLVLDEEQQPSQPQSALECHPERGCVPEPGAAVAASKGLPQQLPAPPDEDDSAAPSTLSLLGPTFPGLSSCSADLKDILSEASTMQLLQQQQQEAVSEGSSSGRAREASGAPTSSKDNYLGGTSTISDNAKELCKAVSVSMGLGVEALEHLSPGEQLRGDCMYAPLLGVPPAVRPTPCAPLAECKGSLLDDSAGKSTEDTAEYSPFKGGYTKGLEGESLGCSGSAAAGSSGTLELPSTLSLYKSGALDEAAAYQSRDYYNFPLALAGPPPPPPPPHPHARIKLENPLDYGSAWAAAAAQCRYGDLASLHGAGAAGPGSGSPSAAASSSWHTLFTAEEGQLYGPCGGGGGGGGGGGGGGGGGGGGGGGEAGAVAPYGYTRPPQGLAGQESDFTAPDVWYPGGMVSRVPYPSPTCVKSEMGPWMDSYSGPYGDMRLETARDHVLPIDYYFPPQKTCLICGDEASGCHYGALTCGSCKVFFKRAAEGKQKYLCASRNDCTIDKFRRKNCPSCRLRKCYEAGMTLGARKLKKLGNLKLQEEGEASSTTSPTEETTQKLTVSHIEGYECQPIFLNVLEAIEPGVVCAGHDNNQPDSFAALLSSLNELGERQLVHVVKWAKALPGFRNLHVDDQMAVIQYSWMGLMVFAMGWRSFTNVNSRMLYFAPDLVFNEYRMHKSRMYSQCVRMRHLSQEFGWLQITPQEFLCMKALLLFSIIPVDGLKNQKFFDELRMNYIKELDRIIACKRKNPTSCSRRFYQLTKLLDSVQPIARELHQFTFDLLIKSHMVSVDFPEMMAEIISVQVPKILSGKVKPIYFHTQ

SMILES	outcome [1]	outcome [2]	outcome [3]	outcome [4]	outcome [5]	outcome [6]	outcome [7]	outcome [8]	Potency [9]	Potency [10]	Potency [11]	Potency [12]	Potency [13]	Potency [14]	outcome [15]	Potency [16]	Potency [17]	Potency [18]	Potency [19]	Potency [20]
CCN1CCCC1=O	inactive	inactive	inactive	inactive	inactive	inactive	inactive	inactive	inactive	inactive	inactive	inactive	inactive	inactive	inactive	inactive	inactive	inactive	–	–
CC(C)=CCC/C(C)=C/CO	inactive	inactive	inactive	inactive	inactive	inactive	inactive	inactive	inactive	inactive	inactive	inactive	inactive	inactive	inactive	inactive	inactive	inactive	–	–
O=c1cc[nH]c(=O)[nH]1	inactive	inactive	inactive	inactive	inactive	inactive	inactive	inactive	inactive	inactive	inactive	inactive	inactive	inactive	inactive	inactive	inactive	inactive	–	–
c1ccc2[nH]c(-c3cscn3)nc2c1	inactive	inactive	inactive	inactive	inactive	inactive	inactive	inactive	inactive	inactive	inactive	inactive and 69 µM (active)	inactive and 54.5 µM (active)	inactive and 48.6 µM (active)	inactive	inactive	inactive	inactive	inactive	inactive
Cc1c(N(C)C)c(=O)n(-c2ccccc2)n1C	inactive	inactive	inactive	inactive	inactive	inactive	inactive	inactive	inactive	inactive	inactive	inactive	inactive	inactive	inactive	inactive	inactive	inactive	–	–
Cn1cnc2c1c(=O)[nH]c(=O)n2C	inactive	inactive	inactive	inactive	inactive	inactive	inactive	inactive	inactive	inactive	inactive	inactive	inactive	inactive	inactive	inactive	inactive	inactive	–	–
O=C(O)CN(CC(=O)O)CC(=O)O	inactive	inactive	inactive	inactive	inactive	inactive	inactive	inactive	inactive	inactive	inactive	inactive	inactive	inactive	inactive	inactive	inactive	inactive	–	–
O=C(OCc1ccccc1)c1ccccc1	inactive	inactive	inactive	inactive	inactive	inactive	inactive	inactive	inactive	inactive	inactive	inactive	inactive	inactive	inactive	inactive	inactive	inactive	–	–
COC(=O)c1ccc(O)cc1	inactive	inactive	inactive	inactive	inactive	inactive	inactive	inactive	inactive	inactive	inactive	inactive	inactive	inactive	inactive	inactive	inactive	inactive	–	–
COc1ccc(O)cc1	inactive	inactive	inactive	inactive	inactive	inactive	inactive	inactive	inactive	inactive	inactive	inactive	inactive	inactive	inactive	inactive	inactive	inactive	inactive	inactive
NC(=O)c1ccc([N+](=O)[O-])cc1Cl	inactive	inactive	inactive	inactive	inactive	inactive	inactive	inactive	inactive	inactive	inactive	inactive	inactive	inactive	inactive	inactive	inactive	inactive	–	–
CC(O)COc1ccccc1 (stereo not given)	inactive	inactive	inactive	inactive	inactive	inactive	inactive	inactive	inactive	inactive	inactive	inactive	inactive	inactive	inactive	inactive	inactive	inactive	inactive	inactive
CCCCOCCOCCOC(C)=O	inactive	inactive	inactive	inactive	inactive	inactive	inactive	inactive	inactive	inactive	inactive	inactive	inactive	inactive	inactive	inactive	inactive	inactive	–	–
